Screening results as filed in PubChem.
HT1080NT lethal – qHTS for induction of synthetic lethality in tumor cells producing 2HG: qHTS for the HT-1080-NT fibrosarcoma cell line | Potency, µM (highest dose often 46.1 µM), for the others: at the top dose activity, negative = less viability, hits mostly cytotoxic | AID 686970, 2013 | HT-1080-NT fibrosarcoma viability, CellTiter-Glo ATP luminescence, 48 h | actives 1.6% (n = 360,000);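 note: NT is the 2HG producing partner of a matched IDH1 knockdown line; 0% = DMSO-treated cells and -100% = media-only wells without cells; nearly all actives have a fitted effect of over 55% in size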
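HT-1080-NT; 750 cells/well; 5% FBS RPMI; 48 h compound, 37 degrees C; CellTiter-Glo luminescence; curve fitting and curve-class assignment.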
SW480 rereplic – A quantitative high throughput screen for small molecules that induce DNA re-replication in SW480 colon adenocarcinoma cells. SW480 DNA re-replication, Hoechst DNA content imaging, 48 h. Potency, µM (top dose mostly 46.1 µM), for the others: at the highest dose re-replication activation, most hits filed as activators. actives 1.8% (n = 340,000). AID 624297, 2012; note: % of control where 0% means no effect; nearly all actives have a fitted effect of over 55% in size
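SW480 cells exposed to compounds for 48 hr at 37 C, 5% CO2, then Hoechst-stained 40 min. Nuclear DNA content imaged by fluorescence scanning (405 nm excitation, 500-530 nm emission); re-replication scored as increased high-intensity nuclei.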
MCF10A rereplic – A quantitative high throughput screen for small molecules that induce DNA re-replication in MCF 10a normal breast cells; MCF 10A DNA re-replication, Hoechst nuclear intensity, 48 h; Potency, µM (titrated, usually from 46.1 µM), without a hit: at the top dose activity, positive = re-replication, usual class: activators; actives 2.9% (n = 350,000); note: % of control where 0% means no effect; nearly all actives have a fitted effect of over 50% in size
KB-V1 MDR tox – qHTS assay for MDR1-selective chemotherapeutics: Primary screen using the drug-selected MDR subline cells KB-V1. KB-V1 MDR cells viability, CellTiter-Glo, 72 h. Potency, µM (highest dose often 46.1 µM), most hits filed as cytotoxic. actives 3.4% (n = 400,000). AID 1347076, 2019; note: % is set by controls: 0 for no effect and ±100 for the full control effect; nearly all actives have a fitted effect of over 60% in size
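Compound-treated KB-V1 multidrug-resistant cells, 72 h, 37 degrees C; viability by CellTiter-Glo. Fitted qHTS curves give the values.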
KB-3-1 tox – qHTS assay for MDR1-selective chemotherapeutics: Primary screen using the parental adenocarcinoma cell KB-3-1 | KB-3-1 viability, CellTiter-Glo ATP luminescence, 72 h | Potency, µM (top dose mostly 46.1 µM), actives largely listed as cytotoxic | actives 1.4% (n = 400,000) | AID 1347075, 2019; note: % is set by controls: 0 for no effect and ±100 for the full control effect; nearly all actives have a fitted effect of over 60% in size
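Using CellTiter-Glo luminescence, growth of non-resistant KB-3-1 adenocarcinoma cells is assessed 72 h after pin-tool compound addition at 37 °C. Normalized responses across the concentration series yield fitted curves.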
HT1080 IDH1KD tx – qHTS for induction of synthetic lethality in tumor cells producing 2HG: qHTS for the HT-1080-IDH1KD cell line; Potency, µM (top dose mostly 46.1 µM), without a hit: top-dose activity, negative = toxicity, usual class: cytotoxic; actives 2% (n = 360,000); HT-1080 IDH1 knockdown viability, ATP luminescence, 48 h; AID 686971, 2013;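 note: 0% = DMSO wells and -100% = cell-free medium wells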
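Assay cells: HT-1080 with IDH1 knockdown, 750 per well, RPMI/5% FBS. Exposure: 48 h at 37 °C following 2 h pre-incubation. Read: CellTiter-Glo luminescence; fitted concentration-response, curve class assigned.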
An asterisk follows results filed as active. An excerpt weighted towards active compounds, which were near 8% of everything screened. Calls come from the whole dose curve; as a rule, active = well fitted curve in the direction sought with a large enough effect; inconclusive = small, poorly fitted or top-dose-only effect, or another doubt; inactive = no such curve, though single readings can be large; an effect the other way counts as inactive or inconclusive. Potency is the fitted concentration of half-maximal effect.

`Cc1ccc(-c2nc3cnccn3c2Nc2ccccc2)o1` gave HT1080NT lethal 22%, SW480 rereplic inconclusive, MCF10A rereplic 23µM*, KB-V1 MDR tox inconclusive, KB-3-1 tox inactive and HT1080 IDH1KD tx 7%.
`Cn1c(CN2CCOCC2)nc2cc(NC(=O)c3ccccc3Cl)ccc21` gave HT1080NT lethal 2%, SW480 rereplic -9%, MCF10A rereplic 19%, KB-V1 MDR tox inconclusive, KB-3-1 tox inactive and HT1080 IDH1KD tx 13%.
For Cc1sc(NC(=O)c2ccco2)c(C(c2cccnc2)N2CCC(C)CC2)c1C (stereo unspecified) the results were HT1080NT lethal 21µM*, SW480 rereplic 3%, MCF10A rereplic inconclusive, KB-V1 MDR tox inconclusive, KB-3-1 tox 18µM* and HT1080 IDH1KD tx 4.6µM*.
Cc1cccc(Nc2c([N+](=O)[O-])ccc3nonc23)c1 was read as HT1080NT lethal -6%, SW480 rereplic -14%, MCF10A rereplic 8%, KB-V1 MDR tox inactive, KB-3-1 tox inactive and HT1080 IDH1KD tx -1%.
`Cc1cc2c(cc1S(=O)(=O)N1CCN(c3ccccc3)CC1)OCCN2C` gave HT1080NT lethal -3%, SW480 rereplic 12%, MCF10A rereplic 2%, KB-V1 MDR tox inactive, KB-3-1 tox inactive and HT1080 IDH1KD tx -7%.
For CCOc1ccc2c(c1)-c1c(ssc1=S)C(C)(C)N2C(=O)CSC1=NCCS1 the results were HT1080NT lethal -2%, SW480 rereplic inconclusive, MCF10A rereplic 6%, KB-V1 MDR tox 8.2µM*, KB-3-1 tox inactive and HT1080 IDH1KD tx -11%.
Screening Cc1cc(NCCCCCCCNc2cc(C)nc3cc([N+](=O)[O-])ccc23)c2ccc([N+](=O)[O-])cc2n1 returned HT1080NT lethal inconclusive, SW480 rereplic inconclusive, MCF10A rereplic 3.7µM*, KB-V1 MDR tox 21µM*, KB-3-1 tox inconclusive and HT1080 IDH1KD tx inconclusive.
For Nc1c(Cl)ncnc1N/N=C/c1ccccn1 the results were HT1080NT lethal inconclusive, SW480 rereplic inconclusive, MCF10A rereplic inconclusive, KB-V1 MDR tox inactive, KB-3-1 tox 8.2µM* and HT1080 IDH1KD tx inconclusive.
For O=C(CSc1ccccc1)Nc1ccc(-c2nc3ccccc3[nH]2)cc1 the results were HT1080NT lethal 13µM*, SW480 rereplic -2%, MCF10A rereplic inconclusive, KB-V1 MDR tox inconclusive, KB-3-1 tox 21µM* and HT1080 IDH1KD tx inconclusive.
For CCOC(=O)c1ccc(NC2c3ccccc3C(=O)N2c2ccc(C)cn2)cc1 (stereo unspecified) the results were HT1080NT lethal 2%, SW480 rereplic -7%, MCF10A rereplic -7%, KB-V1 MDR tox inactive, KB-3-1 tox inactive and HT1080 IDH1KD tx -1%.
COc1ccc(Br)cc1CN1C(=O)NC2(CCCCCC2)C1=O was read as HT1080NT lethal -4%, SW480 rereplic -4%, MCF10A rereplic 23%, KB-V1 MDR tox inactive, KB-3-1 tox inactive and HT1080 IDH1KD tx -23%.
`COc1c(F)c(F)c(C(=O)O)c(Nc2ccc(C)cc2)c1F` gave HT1080NT lethal 13%, SW480 rereplic -5%, MCF10A rereplic inconclusive, KB-V1 MDR tox inactive, KB-3-1 tox inactive and HT1080 IDH1KD tx -4%.
O=C(c1ccc2c(=O)n(C3CCCC3)c(=S)[nH]c2c1)N1CCCCCC1 was read as HT1080NT lethal -10%, SW480 rereplic -3%, MCF10A rereplic -1%, KB-V1 MDR tox 7.3µM*, KB-3-1 tox inconclusive and HT1080 IDH1KD tx 0%.
For Cc1ccc(-c2csc(NC(=O)c3ccc(-c4ccccc4)cc3)n2)o1 the results were HT1080NT lethal 0%, SW480 rereplic 12%, MCF10A rereplic inconclusive, KB-V1 MDR tox 15µM*, KB-3-1 tox inconclusive and HT1080 IDH1KD tx -22%.
